# Rows were chosen to be rich in hits. Some 6.5% of all compounds tested hit in one or more screens of this group.
# NADH enzymes: blocks coupling enzymes of NAD/NADH assays | IC50, µM (doses to about 10 µM), without a hit: top-dose inhibition | AID 774 | actives 0.02% (n = 65,000) | coupled PK/LDH NADH assays, four targets;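 active = single-dose screening hits from any of four coupled enzyme assays that gave an IC50 when retested across doses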;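 note: the DPM-DC format reads NADH fluorescence rather than 340 nm absorbance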
# PMK inhibit: inhibitors of Streptococcus pneumoniae phosphomevalonate kinase; purified PMK, PK/LDH-coupled NADH absorbance 340 nm; inhibition, % at 10 µM; actives 0.49% (n = 65,000);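 active = top-ranked compounds by inhibition in the single 10 µM screen, taking a fixed number of the strongest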;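 note: 0% = full reaction with DMSO carrier and 100% = background rate without enzyme reaction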
# Autofluor 339: intrinsic fluorescence of library compounds, ex339/em460 – biochemical, MLSMR library, data from DPM-DC assay, artefact control, profiling panel; compound autofluorescence, ex339/em460 nm, NADH buffer; stronger effect = higher value; 1 = no-compound wells, NADH background; fluorescence fold increase at 10 µM; actives 5.5% (n = 65,000); AID 709;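 active = at 10 µM, mean starting fluorescence two-fold or more over control wells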;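 note: signal is the first read of a kinetic run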
# Abs 340nm: compounds absorbing at 340 nm | compound absorbance at 340 nm, fold over control | 65,000 tested, under 10 active | fold change at 10 µM;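 active = at 10 µM dose, initial 340 nm absorbance at least 2 fold that of control wells; inactive = change under 2 fold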;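 note: initial absorbance extrapolated from kinetic A340 decline of NADH oxidation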
# DPM-DC inhibit: inhibitors of Streptococcus pneumoniae diphosphomevalonate decarboxylase | purified DPM-DC, PK/LDH coupled NADH fluorescence | actives 0.49% (n = 65,000) | calls only at 10 µM;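 active = the 320 compounds with the highest percent inhibition in the single-dose primary screen, excluding strongly autofluorescent ones, cut at about 32% in these data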;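 note: kinetic rate of NADH fluorescence loss reporting ADP formed by the decarboxylase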
# Spn MK inh: S. pneumoniae mevalonate kinase inhibition; purified MK, PK/LDH-coupled NADH absorbance 340 nm; AID 555; inhibition, % at 10 µM; actives 0.48% (n = 65,000);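 active = ranked among the strongest by inhibition in the single 10 µM screen, a fixed top-ranked set picked for dose follow-up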
# * hit, by the source's call; i = inactive; · = no result shown; + = active, no number.
SMILES,NADH enzymes,PMK inhibit,Autofluor 339,Abs 340nm,DPM-DC inhibit,Spn MK inh
Cc1cc(NC(=O)CSc2nnnn2Cc2ccccc2)no1,3%,0,1.2,1,i,10
CCCc1cc(=O)[nH]c(Nc2ccc(OC)c(Cl)c2)n1,4%,9,1,0.99,i,7
Cc1c(C(=O)OCC(C)(C)CN(C)C)oc2ccccc12,5%,6,0.9,1,+,9
CC(C)N(C(=O)COc1ccc(Br)cc1Cl)C(C)C,12%,5,1.1,1,i,6
Cn1cccc1Cc1nnc(SCC(=O)NCc2ccc(F)cc2)n1-c1ccc(F)cc1,10%,17,1.1,1,i,+
Cc1cc(C)nc(SCC(=O)NCc2ccco2)n1,8%,19,1.1,1.1,i,4
CCOC(=O)C(C(=O)OCC)C(=O)c1cc(OC)c(OC)c(OC)c1,5%,14,1.3,1,i,2
CCc1nc2ccccc2n1Cc1cc(=O)n2cc(C)ccc2n1,10%,16,3.4*,1.1,i,0
COc1ccc2cc(C(=O)NCc3ccco3)c(=O)oc2c1,10%,5,3.3*,1.4,·,15
COC(=O)Sc1nnc(-c2ccc(Br)cc2)o1,20µM*,16,1.5,1.1,+,5
COc1ccccc1NC(=O)N(C1CCCC1)C1CCN(C(C)=O)CC1,4%,9,1.1,0.98,i,8
Cn1c(Cl)cnc1C(O)c1ccccc1 (configuration not stated),8%,14,1.1,1,i,8
Cc1cccc(NC(=O)c2sc3nc(-c4ccccc4)cn3c2C)n1,2%,5,1.2,1,i,0
O=C(NCc1cccnc1)c1cnn2ccccc12,3%,4,1.2,1.1,i,5
c1ccc2c(c1)ncc1cccn12,5%,8,2.1*,1.1,·,1
COCC(C)n1c(COc2ccccc2F)nnc1SCc1c(C)noc1C (configuration not stated),11%,29*,1,1,i,3
Cc1ccc(S(=O)(=O)N(C)CCCC(=O)N2CCN(C=O)CC2)cc1,4%,2,1.1,1,i,8
Cc1ccc(-n2nc(-c3ccc(N)cc3)cc2N)cc1,3%,0,1.1,1,i,10
Cc1c(O)ccc2c3c(c(=O)oc12)CCC(C)C3 (configuration not stated),7%,5,3.7*,1.1,·,9
COC(=O)c1ccc(COc2ccc(C3C4=C(CCCC4=O)Nc4onc(C)c43)cc2)cc1 (configuration not stated),5%,9,2.4*,1,i,0
CCCC(C(=O)NCC1CCCO1)N(Cc1ccco1)C(=O)CNS(=O)(=O)c1ccccc1 (configuration not stated),9%,17,0.9,0.99,i,0
Cc1cc(NC(=O)c2cc(-c3ccncc3)nc3c(C)cccc23)no1,6%,2,2.7*,1.1,i,2
Cc1ccc(Oc2ccc(S(=O)(=O)N3CCOCC3)cc2C(N)=O)c(-n2nc3ccccc3n2)c1,2%,7,1.4,1,i,0
Cc1ccc(-c2cc(C(=O)Nc3cc(C)on3)c3ccccc3n2)c(C)c1,1%,3,1.2,1,i,1
CCc1cc2c(=O)c(Oc3ccccc3)c(C)oc2cc1O,2%,0,2.2*,1.1,·,4
SMILES,NADH enzymes,PMK inhibit,Autofluor 339,Abs 340nm,DPM-DC inhibit,Spn MK inh
CCOC(=O)c1[nH]c2cc(OC)c(OC)cc2c1NC(=O)c1ccc2c(c1)OCO2,6%,14,1.2,1.2,i,3
CSc1c(C#N)c(N)c(C#N)c2c1COC(C)(C)C2,3%,11,2.1*,1,·,7
CCOc1ncccc1C(=O)Nc1ccc2c(C)cc(=O)oc2c1,8%,0,2.2*,1,+,0
COC(=O)C1=CN(C(C)C)C=C(C(=O)OC)C1c1cccc(OC)c1,4%,4,2.2*,1.1,·,4
Cc1cc(C(=O)Nc2sc3c(c2C#N)CCC(C)C3)cs1 (configuration not stated),8%,8,2*,1,i,16
COc1ccc(-c2c(C)oc3cc(O)cc(O)c3c2=O)cc1OC,3%,0,1.1,1.1,i,7
CCOc1ccc2[nH]c(=O)c(CN(CCN3CCOCC3)Cc3nnnn3C(C)(C)CC)cc2c1,11%,15,2.6*,1,i,6
O=C(O)c1cc(-c2ccco2)[nH]n1,2%,6,1.1,1,i,1
CCCCC(=O)Nc1ccc2oc(-c3ccncc3)nc2c1,4%,0,3.7*,1.1,·,7
COCc1c(C(N)=O)nnn1-c1nonc1N,6%,10,1.1,0.97,i,9
CCC(C)(C)NC(=O)C(c1cccc(OC)c1)N(C(=O)c1ccn[nH]1)c1cccc(OC)c1 (configuration not stated),10%,21,1,0.97,i,9
CN(C)c1nc2sc3c(c2c(=O)n1C)CC(C)(C)OC3,7%,10,1.1,1.1,i,10
CCc1cc2c(=O)c(-n3cnc4ccccc43)coc2cc1O,8%,13,4.2*,1.1,·,2
CCC(C)Sc1nnc(Cc2cc(=O)[nH]c(=O)[nH]2)n1-c1ccc(F)cc1 (configuration not stated),4%,7,1.1,1.1,i,6
O=C(Nn1cnnc1)c1cc2c(s1)CCCCC2,11%,9,1,1,i,14
CC(C)Cn1nc(NC(=O)C(C)(C)C)c2cc3ccccc3nc21,6%,5,1.7,1,i,0
OC1(c2ccc(F)cc2)CCN(Cc2nnnn2Cc2cccs2)CC1,5%,14,1.1,1,i,2
NC(=O)c1oc2ccc(Cl)cc2c1N,9%,11,3.9*,1.1,·,7
N#Cc1cc2c(=O)n3ccccc3nc2n(Cc2cccnc2)c1=N,0%,0,1.3,1.1,i,0
O=C(COc1ncnc2ccccc12)NCCC1=CCCCC1,0%,0,1.1,1,i,0
CN(C)c1ccc(-c2nn3c(-c4ccccc4Cl)nnc3s2)cc1,3%,0,3.3*,1.1,·,6
Cc1cc2n(n1)C(c1ccco1)Nc1ccccc1-2 (configuration not stated),7%,3,1.7,1,i,0
O=C(Nc1cccc2c1C(=O)NC2=O)c1ccc(S(=O)(=O)N2CCCC2)cc1,8%,16,2.3*,1,i,5
O=C(COc1ccc(Cl)cc1)Nc1ccccc1N1CCOCC1,7%,14,0.95,1,i,6
CC(C)(C)n1nnnc1CN(Cc1ccco1)Cc1cc2cc3c(cc2[nH]c1=O)OCO3,3%,12,2.5*,1,·,7

# Compound activity deposited in PubChem BioAssay by SRMLSC.
